# Measured values published in PubChem BioAssay (EPA / NIEHS).
# Active and inactive are the calls of the source. Rule for the calls: active = hit-call score of the fitted dose curve at least 0.9, where 1 is the maximum; inactive = score below 0.9.
# Read-out: Tissue plasminogen activator (tPA), PLAT (gene 5327)
# Test: BSK_BF4T_tPA: BioMAP Diversity Plus: BF4T Assay for Tissue plasminogen activator (tPA) Biomarker Activity (AID 2284272)
# Conditions: primary human bronchial epithelial cells with fibroblasts
# Description: BSK_BF4T is a cell-based, multiplexed-readout assay that uses bronchial epithelial cells and dermal fibroblasts, a human vascular primary cell, with measurements taken at 24 hours after chemical dosing in a microplate: 96-well plate.BSK_BF4T_tPA is an assay component measured in the BSK_BF4T assay. It measures tPA antibody related to regulation of gene expression using ELISA technology.Data from the assay component BSK_BF4T_tPA was analyzed at the endpoint, BSK_BF4T_tPA, in the positive analysis fitting direction relative to DMSO as the negative control and baseline of activity. Using a type of binding reporter, gain or loss-of-signal activity can be used to understand protein changes. To generalize the intended target to other relatable targets, this assay endpoint is annotated to the 'protease' intended target family, where the subfamily is 'serine protease'.
# The levels of cell surface (or secreted, indicated by the prefix "s") biomarker endpoints were measured by ELISA. Overt cytotoxicity to cells in confluent adherent cultures (all systems other than the BT system) was assessed by measuring total protein levels using sulforhodamine B (SRB) staining in parallel cultures at the time of biomarker measurements, indicated as SRB endpoints. For proliferation assays for adherent cell types, individual cell types are cultured at sub-confluence and relative cell numbers quantified by SRB staining at time points optimized for each system (48 h: 3C and CASM3C systems; 72 h: BT and HDF3CGF systems; 96 h: SAg system). SRB was performed by staining cells with 0.1% SRB after fixation with 10% TCA and reading wells at 560 nm.Viability and proliferation of PBMC (T cells) was quantified by Alamar Blue reduction for the SAg and BT systems. For PBMC viability (referred to as PBMC Cytotoxicity within the assay endpoint names), cells were plated (75,000/well in a 96-well plate) and then chemical samples added for 1 h before addition of activators, SEB and TSST-1 (20 ng/mL final concentration each). Cells were incubated for 90 h. Then, Alamar Blue (20 uL/well) (Invitrogen, Cat DAL1100) was added for 6 h, and the plates were read with a fluorescence microplate reader at 546/580 nm (excitation/emission). For PBMC proliferation, cells were plated and activated as above but incubated for only 16 h prior to addition of Alamar Blue. Plates were read after 6 h.
row,SMILES,outcome
1,OCCC(F)(F)C(F)(F)C(F)(F)C(F)(F)F,inactive
2,FC(F)=C(F)C(F)(F)C(F)(F)C(F)(F)C(F)(F)C(F)(F)C(F)(F)F,inactive
3,NCC(F)(F)C(F)(F)C(F)(F)C(F)(F)F,inactive
4,O=S(=O)(O)CCC(F)(F)C(F)(F)C(F)(F)C(F)(F)C(F)(F)C(F)(F)F,inactive
5,OC(O)(C(F)C(O)(O)C(F)(F)F)C(F)(F)F,inactive
6,FC(F)(F)COC(OCC(F)(F)F)OCC(F)(F)F,inactive
7,FC(F)(F)C(F)(F)C(F)(F)C(F)(F)C(F)(F)C(F)(F)I,inactive
8,O=C(Cl)C(F)(F)C(F)(F)C(F)(F)C(=O)Cl,inactive
9,FC(F)C(F)(F)COCC1CO1 (stereo not given),inactive
10,C[Si](C)(C)C(F)(F)C(F)(F)C(F)(F)F,inactive
